Records with an inconclusive call do not appear. A number with no mark means an inactive call. Calls of active or inactive are those of the source. The call rests on the fitted dose curve; in most records, active means well fitted cell-killing curve with a large enough effect; inconclusive means small, poorly fitted or top-dose-only effect; inactive means no such curve, though single readings can be large or run the other way.
assay: qHTS of pediatric cancer cell lines to identify multiple opportunities for drug repurposing: Primary screen for NB1643 cells (AID 1347099); conditions: NB1643 neuroblastoma viability, CellTiter-Glo luminescence, 48 h; series mostly up to 46 µM; activity change, negative = cytotoxic: at the top concentration; further: nearly all actives have a fitted effect of over 50% in size
From the text: Drug repurposing or repositioning has been offered as a strategy for drug development in oncology programs. This approach has special potential for childhood cancers and other rare or orphan diseases, where the expected return on new drug development has been a disincentive to pharmaceuticals. […] In this project we exploit the poly-pharmacology of drugs to discover new indications via phenotypic screening of a panel of 19 well-characterized cell lines derived from solid tumors seen in children and adolescents. The goal is to identify approved drugs with previously unrecognized anticancer properties that has the potential to reveal new mechanisms and biological processes involved in carcinogenesis or drug resistance. We employed a titration-based paradigm (quantitative high-throughput screening or qHTS), where all compounds were tested at multiple concentrations for their effect on cell viability. Concentration-response curves (CRCs) were derived directly from the primary screen, and both potency and efficacy values were used to identify compounds with robust bioactivity profiles. We screened the NIH Chemical Genomics Center (NCGC) Pharmaceutical Collection (NPC) and Mechanism Interrogation Plate (MIPE) small molecule collections of approved and investigational compounds against these cell lines; and measured metabolically active cells after 48 hours of compound treatment as a proxy for cell viability. […] Assay Submitter: Nathalia J. Martinez, National Center for Advancing Translational Sciences, National Institutes of Health, Rockville, MD, USA; email: natalia.martinez@nih.gov Shen, M et al. Quantitative high-throughput phenotypic screening of pediatric cancer cell lines identifies multiple opportunities for drug repurposing. Oncotarget 2017 Dec 19;9(4):4758-4772. PMID 29435139.
The cells were obtained from University of North Carolina (UNC), Pediatric Preclinical Testing Program (PPT), and Coriell Institute (CI). qHTS cell viability assay: Cells were assayed in growth media at a density of 500-1,000 cells/well. Five microliters of cells were dispensed into 1,536-well, white, solid-bottom, TC-treated plates (Greiner Bio One) using a multidrop dispenser and incubated at 37 degrees C, 5% CO2, under a humidified atmosphere for 5 hours. Twenty-three nanoliters of compounds and controls (neutral control DMSO or positive control bortezomib at final concentration of 2.3 µM) were subsequently transferred by Kalypsys pintool. For primary screens, the MIPE collection was tested at 11-point dilutions (final concentrations range from 0.78 nM to 46 µM) and the NPC collection at 8-point dilutions (final concentrations range from 0.59 nM to 46 µM). Compounds tested in follow-up screens were assayed at 11-point dilutions. Cells were incubated for 48 hours, followed by addition of 3 µL of CellTiter-Glo (Promega). After a 15 min incubation at room temperature, samples were analyzed for luminescence intensity using a ViewLux High-throughput CCD imager equipped with clear filters.
Potency means the concentration at half of the fitted maximal effect.

With COc1cc(C[C@@H](C)N)c(OC)cc1C as the compound, how does the “activity change, negative = cytotoxic” value read?
Its value is 6.41% [at 92.7 µM].

Which “activity change, negative = cytotoxic” value does the source give for CN(C)CCc1c[nH]c2ccccc12 here?
The value was 0% [at 155 µM].

Which “activity change, negative = cytotoxic” value does the source give for COc1ccc2c(C(=O)c3ccc(Cl)cc3)c(C)n(CC(=O)O)c2c1 here?
Its value is -8.4%.

Which “activity change, negative = cytotoxic” value does the source give for COc1cc(CC(C)N)cc2c1OCO2 (stereo not given) here?
The value was -13.3% [at 92.7 µM].

Which “activity change, negative = cytotoxic” value does the source give for Cc1ncc2n1-c1ccc(Cl)cc1C(c1ccccc1F)=NC2 here?
Its value is -9.85%.

With CC[n+]1c(-c2ccccc2)c2cc(N)ccc2c2ccc(N)cc21 as the compound, how does the Potency read?
Its Potency is 11.9 µM (active).

For COc1ccc(OC)c(CC(C)N)c1 (stereo not given), which “activity change, negative = cytotoxic” value is on record?
The value was 0% [at 92.7 µM].

With Sc1ccccc1Cl as the compound, how does the “activity change, negative = cytotoxic” value read?
The value was 10.7%.

With CCN(CC)CCOC(=O)C(C)(c1ccccc1)c1ccccc1 as the compound, how does the “activity change, negative = cytotoxic” value read?
The value was 3.86%.

Which “activity change, negative = cytotoxic” value does the source give for C[C@H](N)[C@H](O)c1ccc(O)c(O)c1 here?
The value was 0%.

For Nc1ccccc1C(=O)OCC(O)CO (stereo not given), which “activity change, negative = cytotoxic” value is on record?
Its value is 13.4%.

Which “activity change, negative = cytotoxic” value does the source give for CCO[C@H]1O[C@@H]2OC3(C)CC[C@H]4[C@H](C)CC[C@@H]([C@H]1C)[C@@]24OO3 here?
The value was 4.3%.

With CCCOC(=O)Cc1ccc(OCC(=O)N(CC)CC)c(OC)c1 as the compound, how does the “activity change, negative = cytotoxic” value read?
The value was 10%.

Which “activity change, negative = cytotoxic” value does the source give for CNC(=O)Oc1cccc2ccccc12 here?
The value was 11.8%.

Which “activity change, negative = cytotoxic” value does the source give for COc1ccc(CN2CCNCC2)c(OC)c1OC here?
Its value is 5.71%.

For C[C@@H]1CC[C@H]2[C@@H](C)C(=O)O[C@@H]3O[C@@]4(C)CC[C@@H]1[C@]32OO4, which “activity change, negative = cytotoxic” value is on record?
Its value is -12.8%.

For ClC1=C(Cl)C2(Cl)C(CBr)CC1(Cl)C2(Cl)Cl (stereo not given), which “activity change, negative = cytotoxic” value is on record?
Its value is -0.171%.

For CN1C[C@@H](NS(=O)(=O)N(C)C)C[C@@H]2c3cccc4c3c(cn4C)C[C@H]21, which “activity change, negative = cytotoxic” value is on record?
The value was 9.71%.

For CCCC[N+]1(C)[C@@H]2CC(OC(=O)[C@H](CO)c3ccccc3)C[C@H]1[C@@H]1O[C@@H]12 (stereo not given in full), which “activity change, negative = cytotoxic” value is on record?
The value was 0%.

With CCS(=O)(=O)C(C)(C)S(=O)(=O)CC as the compound, how does the “activity change, negative = cytotoxic” value read?
The value was -4.9%.

Which “activity change, negative = cytotoxic” value does the source give for COc1cc(N)c(Cl)cc1C(=O)NC1CN2CCC1CC2 (stereo not given) here?
The value was 3.18%.

With CC1COC2(c3ccccc3Cl)c3cc(Cl)ccc3NC(=O)CN12 (stereo not given) as the compound, how does the “activity change, negative = cytotoxic” value read?
Its value is -21.2%.

With CCCCCCCCC(=O)NCc1ccc(O)c(OC)c1 as the compound, how does the Potency read?
The Potency was 0.001 µM (active).

With CC(C)C(Br)C(=O)NC(N)=O (stereo not given) as the compound, how does the “activity change, negative = cytotoxic” value read?
The value was 6.82%.

For COc1ccc(C(=O)N2CCCC2=O)cc1, which Potency is on record?
Its Potency is “inactive”.

For CCOP(=S)(OCC)O/N=C(\C#N)c1ccccc1, which “activity change, negative = cytotoxic” value is on record?
The value was 0%.

With Cc1ccc(N=CN(C)C=Nc2ccc(C)cc2C)c(C)c1 as the compound, how does the “activity change, negative = cytotoxic” value read?
The value was 0.143%.

Which “activity change, negative = cytotoxic” value does the source give for Clc1ccc(CO/N=C(\Cn2ccnc2)c2ccc(Cl)cc2Cl)c(Cl)c1 here?
The value was -27.1%.

For COc1ccc2c3c1O[C@H]1[C@@H](O)C=C[C@H]4[C@@H](C2)N(C)CC[C@@]341, which Potency is on record?
The Potency was 23.8 µM (active).

With CC(C)(O)C(Cl)(Cl)Cl as the compound, how does the “activity change, negative = cytotoxic” value read?
The value was 5.8%.

With c1ccc2nc(N3CCNCC3)ccc2c1 as the compound, how does the “activity change, negative = cytotoxic” value read?
The value was -12.8%.

For Nc1ccc(N)cc1, which “activity change, negative = cytotoxic” value is on record?
Its value is -3.49%.

For C=CCOC(Cn1ccnc1)c1ccc(Cl)cc1Cl (stereo not given), which “activity change, negative = cytotoxic” value is on record?
Its value is -14.7%.

Which “activity change, negative = cytotoxic” value does the source give for CC[C@H](O)C(C[C@H](C)N(C)C)(c1ccccc1)c1ccccc1 here?
Its value is 0% [at 92.7 µM].

With Nc1ccc(Cl)cc1C(=O)c1ccccc1F as the compound, how does the “activity change, negative = cytotoxic” value read?
The value was -7.69%.

Which “activity change, negative = cytotoxic” value does the source give for CN(C)CCc1c[nH]c2cccc(O)c12 here?
The value was 0% [at 92.7 µM].

Which “activity change, negative = cytotoxic” value does the source give for CN(C)C(=O)Oc1cc(OC(=O)N(C)C)cc(C(O)CNC(C)(C)C)c1 (stereo not given) here?
Its value is -9.01%.

For C[C@@H]1O[C@@H](O[C@@H]2C=C3CC[C@@H]4[C@H](CC[C@]5(C)[C@@H](c6ccc(=O)oc6)CC[C@]45O)[C@@]3(C)CC2)[C@H](O)[C@H](O)[C@H]1O, which Potency is on record?
Its Potency is 0.0067 µM (active).

Which “activity change, negative = cytotoxic” value does the source give for COc1cc(C[C@@H](C)N)c(OC)cc1Br here?
Its value is -6.26% [at 92.7 µM].

For NC(=O)OCCCc1ccccc1, which “activity change, negative = cytotoxic” value is on record?
The value was 0.483%.
